Measured values reported in PubChem BioAssay (NCI).
This is part of a sample that, as a whole, favours compounds with a hit. Of some 83,000 tested, about 20% had one in any assay.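 The endpoint reported here, percent growth, reads 100 for growth as untreated, 0 for no net growth and -100 for all cells dead.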

Legend:
Assay in all cases: NCI-60 one-dose screen, 48 h (100 = growth as untreated, 0 = no growth, -100 = all killed)
Conditions in all cases: 10 µM; active = growth percent below 10; inactive = the rest
[1] = system: NCI-H23 lung
[2] = system: NCI-H226 lung
[3] = system: NCI-H322M lung
[4] = system: HOP-62 NSCLC
[5] = system: HOP-92 NSCLC
[6] = system: NCI-H522 lung
[7] = system: A549/ATCC NSCLC
[8] = system: 786-0 renal
[9] = system: K-562 leukemia
[10] = system: MALME-3M melanoma
[11] = system: MDA-MB-231 breast
[12] = system: RXF 393 renal
[13] = system: SF-268 CNS
[14] = system: SF-295 CNS
[15] = system: SF-539 CNS
[16] = system: UACC-257 melanoma
[17] = system: M14 melanoma
[18] = system: COLO 205 colon
[19] = system: DU-145 prostate
[20] = system: NCI-H460 lung

Measured: growth

O=C(O)C(c1ccccc1)C(O)c1ccccc1 (stereo not given)
inactive: [1] 104% | [2] 77.8% | [3] 97.6% | [4] 101% | [5] 93% | [6] 96.1% | [7] 90.8% | [8] 107% | [9] 100% | [10] 117% | [11] 102% | [12] 107% | [13] 105% | [14] 96.5% | [15] 98.4% | [16] 85.7% | [17] 104%

CC(=O)c1c[nH]c2ccccc12
inactive: [1] 106% | [2] 97.5% | [3] 101% | [4] 95.8% | [6] 92.9% | [7] 103% | [8] 103% | [18] 119% | [19] 124% | [9] 103% | [10] 95.2% | [11] 114% | [12] 104% | [13] 113% | [14] 100% | [15] 105% | [16] 104% | [17] 102%

CCOc1ccc(/C=N/N=C(N)N)cc1OCC
inactive: [1] 92% | [2] 93.3% | [3] 110% | [4] 106% | [5] 99.4% | [6] 99.2% | [7] 95.7% | [8] 100% | [18] 107% | [19] 117% | [9] 98.7% | [10] 113% | [11] 108% | [12] 111% | [13] 96.2% | [14] 95.9% | [15] 99.8% | [16] 89.7% | [17] 99.3%

CCO/C=C1\SC(=S)N(c2cccc(C)c2)C1=O
inactive: [1] 108% | [2] 93.4% | [3] 92% | [4] 88.9% | [20] 102% | [8] 106% | [18] 108% | [19] 111% | [9] 99.5% | [10] 98.4% | [11] 117% | [12] 105% | [13] 101% | [14] 97% | [15] 97.8% | [17] 119%

COc1ccccc1N=Nc1c(O)ccc2cc(S(=O)(=O)O)ccc12
inactive: [1] 86.8% | [2] 98.2% | [3] 99.1% | [4] 82.7% | [5] 84.7% | [6] 85.7% | [7] 100% | [8] 107% | [18] 104% | [19] 111% | [9] 98.1% | [10] 109% | [11] 93.2% | [12] 104% | [13] 96.5% | [14] 94.2% | [15] 103% | [16] 95.8% | [17] 99.7%

Nc1ccccc1SC(CC(=O)c1ccccc1)c1c(Cl)cccc1Cl (stereo not given)
inactive: [1] 76.1% | [2] 96.6% | [3] 91.8% | [4] 73.4% | [20] 84.8% | [8] 96.8% | [18] 91.8% | [19] 23.9% | [9] 12.4% | [10] 77.1% | [11] 86.6% | [12] 86.8% | [13] 56% | [14] 94.2% | [15] 101% | [17] 93%

CCC(C#N)(CC)c1ccccc1
inactive: [1] 99.5% | [2] 99.3% | [3] 99.4% | [4] 92.9% | [20] 104% | [7] 111% | [18] 106% | [19] 109% | [9] 97.1% | [10] 121% | [11] 97.4% | [12] 115% | [13] 99.3% | [14] 113% | [15] 113% | [16] 104%

Cc1cc(N)c(S(=O)(=O)O)c(N)c1
inactive: [1] 97% | [2] 99.6% | [3] 101% | [4] 94.9% | [5] 47.1% | [6] 87.9% | [7] 109% | [8] 105% | [19] 96.6% | [9] 125% | [10] 118% | [11] 103% | [12] 112% | [13] 109% | [14] 96% | [15] 96.8% | [16] 104%

CCOC(=O)C1=C(C)NC(=O)NC1c1cccs1 (stereo not given)
inactive: [1] 98.4% | [2] 110% | [3] 111% | [4] 109% | [5] 107% | [6] 101% | [7] 94.8% | [8] 106% | [18] 107% | [19] 122% | [9] 103% | [10] 110% | [11] 110% | [12] 99.7% | [13] 108% | [14] 112% | [15] 103% | [16] 102% | [17] 111%

O=C(Nc1ccccc1)OCCc1ccccc1
inactive: [1] 108% | [2] 103% | [3] 116% | [4] 103% | [5] 82.5% | [7] 102% | [8] 97.2% | [18] 119% | [19] 108% | [9] 114% | [10] 107% | [11] 119% | [12] 93.3% | [13] 111% | [14] 80.9% | [15] 99% | [17] 110%

OC1OC(COC(c2ccccc2)(c2ccccc2)c2ccccc2)C(O)C(O)C1O (stereo not given)
inactive: [1] 98.1% | [2] 90.1% | [3] 92.1% | [4] 107% | [20] 101% | [8] 102% | [18] 117% | [19] 107% | [9] 95.4% | [10] 90.6% | [11] 91.9% | [12] 95.8% | [13] 97.7% | [14] 96.8% | [15] 102% | [17] 105%

Cc1cc2ccccc2c(O)c1C#N
inactive: [1] 91.1% | [2] 102% | [3] 119% | [4] 85.5% | [20] 107% | [7] 107% | [18] 112% | [19] 120% | [9] 92.8% | [10] 126% | [11] 98.9% | [12] 118% | [13] 103% | [14] 116% | [15] 110% | [16] 106%

Cc1nc2c(ccc3ccccc32)s1
inactive: [1] 98% | [2] 109% | [3] 116% | [4] 103% | [5] 93.7% | [6] 103% | [7] 98.6% | [8] 101% | [18] 110% | [19] 123% | [9] 115% | [10] 110% | [11] 107% | [12] 116% | [13] 116% | [14] 104% | [15] 100% | [16] 101% | [17] 98.5%

CC(=O)NCc1cc(C)c(C)cc1C
inactive: [1] 102% | [2] 93.4% | [3] 92% | [4] 106% | [20] 104% | [8] 97.8% | [18] 94.2% | [19] 104% | [9] 94.2% | [10] 88.7% | [11] 110% | [12] 103% | [13] 95.7% | [14] 103% | [15] 102% | [17] 105%

CCCCCCCCCCCCCCCCC1CC(=O)OC1=O (stereo not given)
inactive: [1] 107% | [2] 103% | [3] 114% | [4] 95.2% | [5] 125% | [6] 98.6% | [7] 98.5% | [18] 111% | [19] 121% | [10] 114% | [11] 98.3% | [12] 116% | [13] 113% | [14] 99.3% | [15] 104% | [16] 104%

Sc1ccc(Nc2c3ccccc3nc3ccccc23)cc1
inactive: [1] 73% | [2] 91.2% | [3] 74.6% | [4] 92.4% | [5] 76.9% | [6] 40.9% | [7] 61% | [8] 95.5% | [18] 38.9% | [19] 104% | [9] 32% | [10] 86% | [11] 98% | [13] 102% | [14] 26.5% | [15] 95.5% | [16] 68.1% | [17] 96.8%

N#CCCN(CCCN1CCOCC1)CN1C(=O)c2ccccc2C1=O
inactive: [1] 102% | [2] 97.9% | [3] 90.8% | [4] 105% | [6] 92% | [7] 105% | [8] 111% | [18] 109% | [19] 109% | [9] 91.6% | [10] 87.6% | [11] 113% | [12] 98% | [13] 115% | [14] 98.6% | [15] 110% | [16] 107% | [17] 125%

COc1ccc(/C=C/c2cccc[n+]2C)cc1
inactive: [1] 100% | [2] 101% | [3] 93.5% | [4] 77.5% | [20] 106% | [8] 94.3% | [18] 42.1% | [19] 111% | [9] 100% | [10] 94.6% | [11] 111% | [12] 101% | [13] 97.2% | [14] 99.1% | [15] 103% | [17] 103%

CCC(C)(C)C1CCC(O)CC1 (stereo not given)
inactive: [1] 91% | [2] 103% | [3] 103% | [4] 90.5% | [20] 103% | [7] 106% | [18] 110% | [19] 107% | [9] 110% | [10] 96.4% | [11] 94.9% | [12] 109% | [13] 101% | [14] 114% | [15] 104% | [16] 99.8%
